# Measurements as given in PubChem BioAssay AID1852 (Sanford-Burnham Center for Chemical Genomics, 2009).
# About 1,100 (44%) of roughly 2,500 compounds were called active.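 How the source made its calls: active means inhibition above 50% at 4 µM in the single-point screen; inactive means inhibition of 50% or less.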 The set was probably picked from earlier hits. The list shows a part of the results.
# Assay: blockers of TNF-a NF-kB luciferase induction – cell-based, HEK293T NF-kB-Luc, luminescence, selectivity assay for NOD1/NOD2 signaling inhibitor project, primary screen (AID 1852)
# Conditions: TNF-a induced, 14 h, at 4 µM, active compounds read high
row,SMILES,inhibition
1,CC(=O)c1c(C)n(-c2ccc(Cl)cc2)c2ccc(O)cc12,12.3% (inactive)
2,O=C(c1[nH]ncc1-c1ccc(Cl)cc1)C1CO1 (stereo unspecified),12.8% (inactive)
3,Cc1cc(C)c(S(=O)(=O)/N=C2/C=C(Sc3ncn[nH]3)C(=O)c3ccccc32)cc1C,75.1% (active)
4,Cc1ccc(S(=O)(=O)c2ccc([N+](=O)[O-])cn2)cc1,38.5% (inactive)
5,CC(C)C(=O)NC(c1cccs1)c1cc([N+](=O)[O-])c2cccnc2c1O (stereo unspecified),54.8% (active)
6,Cc1ccccc1/C=C1\Sc2ccc(C(=O)N3CCN(c4ccccn4)CC3)cc2N(C)C1=O,22.2% (inactive)
7,COc1cccc(-n2nnnc2S(C)(=O)=O)c1,79.5% (active)
8,Cc1nn(-c2ccccc2)c(Cl)c1CN(C(=O)CCl)c1ccc(Cl)cc1,105% (active)
9,O=C(Nc1sc2c(c1C(=O)O)CCCC2)c1ccccc1Cl,25% (inactive)
10,C[C@@H]1C[C@@H]2O[C@H]2/C=C\C=C\C(=O)Cc2c(Cl)c(O)cc(O)c2C(=O)O1,96.5% (active)
11,O=C1CN(C(=O)Cn2ncc(Cl)c(Cl)c2=O)c2ccccc2N1,40.3% (inactive)
12,O=C1/C(=C/c2cccc([N+](=O)[O-])c2)CCc2ccccc21,-28.5% (inactive)
13,CN(/N=C/c1cc(Cl)cc(Cl)c1O)C(=S)NC(C)(C)C,82.6% (active)
14,COc1ccc2c(c1)c(=O)oc1c(C)c(OCc3ccc(C(=O)O)cc3)ccc12,34.1% (inactive)
15,O=C(Nc1cccc(S(=O)(=O)N2CCCCC2)c1)c1ccccc1NS(=O)(=O)c1ccc(F)cc1,87% (active)
16,CC(C)Cn1c(N)c(C(=O)COC(=O)CC23CC4CC(CC(C4)C2)C3)c(=O)n(C)c1=O,26.6% (inactive)
17,O=C(Nc1nc2cc3c(cc2s1)OCCO3)C1=COCCO1,22.7% (inactive)
18,CC1(C)CC(=O)C2=C(C1)Oc1nc3ccccc3cc1C2C(C#N)C#N (stereo unspecified),29.6% (inactive)
19,Cc1ccc2c(c1)-c1ncc(C(=O)c3cc(Br)ccc3O)cc1CO2,36.7% (inactive)
20,Nc1[nH]n2c(=O)cc(-c3ccccc3)nc2c1N=Nc1ccccc1,64.7% (active)
21,O=C(c1ccc2c(c1)N(Cc1ccccc1)C(=O)c1ccccc1S2)N1CCCC1,34.7% (inactive)
22,Cc1ccc(C)c(N2CCN(C(=O)CCS(=O)(=O)c3ccc4c(c3)NC(=O)CO4)CC2)c1,28.3% (inactive)
23,CCSc1nnc(Cc2cc(=O)[nH]c(=O)[nH]2)n1-c1cc(C)ccc1C,16.9% (inactive)

row,SMILES,inhibition
1,C/C(=N\NC(=O)c1ccc(-c2ccccc2)cc1)C1C(=O)c2ccccc2C1=O,93.6% (active)
2,Cc1c(C)c2ccc(OCC(=O)Nc3ccccn3)c(C)c2oc1=O,76.2% (active)
3,COC(=O)c1ccccc1NC1=C/C(=N\S(=O)(=O)c2ccc(C(=O)O)cc2)c2ccccc2C1=O,106% (active)
4,N#CC(C#N)=C(Nc1ccc(F)cc1)SCc1cccc(Br)c1,54.7% (active)
5,O=C(Nc1nnc(-c2ccc(Cl)s2)o1)C1CC1,-5.5% (inactive)
6,C(=N\c1ncnc2sccc12)/NOCc1ccccc1,28.6% (inactive)
7,Cc1ccc2[nH]c3c(N4CCc5ccccc5C4)ncnc3c2c1,83.8% (active)
8,O=C(Nc1sc2c(c1C(=O)NCCCO)CCCC2)c1ccccc1,35.2% (inactive)
9,c1ccc(C2=Nn3c(nnc3-c3ccncc3)SC2)cc1,70.9% (active)
10,O=C(O)c1c(NC(=O)c2cccc3ccccc23)sc2c1CCC2,53.9% (active)
11,CC(=O)c1cccc(NC(=O)/C=C/c2ccc([N+](=O)[O-])s2)c1,99.5% (active)
12,Cn1c(=O)[nH]c(=O)c2c1nc(N1CCC(Cc3ccccc3)CC1)n2Cc1ccccc1,41.2% (inactive)
13,CC1(C)CC(N2CCN(C(c3ccccc3)c3ccccc3)CC2)=CC(=[N+]2CCCCC2)C1,80.1% (active)
14,O=c1cc(-c2ccccc2Cl)oc2c([N+](=O)[O-])c(O)cc(O)c12,105% (active)
15,Cc1ccc(C(C)C)c(OCc2ccc(C(=O)N/N=C/c3ccc(C(=O)O)cc3)cc2)c1,64.9% (active)
16,COc1ccc(-c2cc(C(F)(F)F)nc(S(=O)(=O)CCCC(=O)Nc3cccnc3Cl)n2)cc1OC,88.1% (active)
17,O=[N+]([O-])c1cc(-c2nc3nc4ccccc4nc3n2CCc2ccccc2)cc([N+](=O)[O-])c1,-12.4% (inactive)
18,Cc1ccc(Nc2nnc(-c3ccncc3)s2)c(Br)c1,48% (inactive)
19,COc1ccc2c(C#N)c3ccccn3c2c1,66.3% (active)
20,Cc1cc(C(=O)Nc2ccccc2C(=O)O)ccc1NC(=O)COc1ccccc1Cl,-11.7% (inactive)
21,CC(C)(C)c1ccc(C(=O)N2CCCCCC2=O)cc1,69.6% (active)
22,O=C(c1cc(COc2c(F)cccc2F)on1)N1CCC(c2ccncc2)CC1,41.3% (inactive)
23,Oc1cc2c(cc1C(c1ccc(Br)cc1)N1CCCC1)OCO2 (stereo unspecified),-3.2% (inactive)

row,SMILES,inhibition
1,CCOc1ccc(-c2nnc(NC(=O)c3ccc(OCC(C)C)c(OC)c3)o2)cc1,105% (active)
2,O=c1[nH]c(CCl)nc2cc(-c3ccc(F)cc3)sc12,28.3% (inactive)
3,COc1ccc(-n2cnc3ccccc32)cc1,53.9% (active)
4,O=C(O)c1cccc(S(=O)(=O)Nc2ccccc2Cc2ccccc2)c1,14.3% (inactive)
5,CCCCCCCCCn1ccc(=N)cc1,76.4% (active)
6,COc1ccc2cc3c(N)nn(C(=O)c4ccc(F)cc4)c3nc2c1,60.6% (active)
7,CCOc1ccc(C(=O)NC2CCN(C(=O)Nc3ccccc3OC)CC2)cc1,14.2% (inactive)
8,CCN1/C(=C/c2sc(-c3ccccc3C)c[n+]2C)Sc2ccccc21,95.5% (active)
9,Oc1nc(Nc2ccc(Cl)cc2Cl)sc1/C=C1\C=Nc2ccccc21,5.6% (inactive)
10,CCCCC(=O)/C=C/n1c(=S)oc2ccccc21,-6.6% (inactive)
11,O=C(NNC(=O)c1ccccc1OCc1ccccc1)c1ccccc1O,77.9% (active)
12,COc1ccc(C(C)=O)cc1Cn1c(=O)cc(C)[nH]c1=O,40.6% (inactive)
13,O=c1cc(-c2ccccc2Cl)oc2c(NS(=O)(=O)c3cc(Cl)cc(Cl)c3O)ccc(O)c12,82.6% (active)
14,COc1ccc2cc3c(N)nn(C(=O)c4ccccc4[N+](=O)[O-])c3nc2c1,79.5% (active)
15,O=C(CCl)Nc1cc(SCC(O)CO)cc([N+](=O)[O-])c1 (stereo unspecified),96.6% (active)
16,CCOc1ccccc1-n1c(SCC(=O)Nc2ccccc2C(=O)O)nc2ccccc2c1=O,-2.7% (inactive)
17,CC1=CC(=O)C=C(C)C1=NOS(=O)(=O)c1ccccc1,48.1% (inactive)
18,COc1ccc(NC(=O)CSc2ccc(-c3cccs3)nn2)c(OC)c1,72.8% (active)
19,Cc1cccc(-c2nc(CSc3nc4c(c(=O)[nH]3)CCC4)c(C)o2)c1,37% (inactive)
20,O=C(COC(=O)c1ccccc1C(=O)c1ccc(Cl)c([N+](=O)[O-])c1)NC1CC1,73.1% (active)
21,COc1ccc(CNc2nc3c(c(=O)n(Cc4ccc(Br)cc4)c(=O)n3C)n2C)cc1,15.5% (inactive)
22,CCOc1cc(/C=C(/C#N)c2ccc(Cl)cc2)cc(Cl)c1OCC(=O)O,90.7% (active)
23,Cc1ccc(NC(=O)Nc2nnc(-c3ccncc3)s2)cc1C,43.3% (inactive)

row,SMILES,inhibition
1,CC(C)NC(=O)c1ccc(Sc2ccccc2)c([N+](=O)[O-])c1,16.7% (inactive)
2,Cn1cccc1Cc1nnc(SCC(=O)Nc2ccc(Cl)cc2)n1-c1ccc(F)cc1,42% (inactive)
3,C=C(C(=O)c1ccccc1)C(CC(=O)c1ccccc1)c1ccccc1 (stereo unspecified),-23.3% (inactive)
4,CC(=O)Nc1ccc(N/C=C/C(=O)c2ccc(C)cc2)cc1,-16.4% (inactive)
5,COc1ccccc1NS(=O)(=O)c1cccc(-n2c(O)c(C=Nc3ccccc3C(=O)O)c3ccccc3c2=O)c1,69% (active)
6,O=C(CN1CCN(Cc2ccccc2)CC1)N1N=CCC1c1ccccc1 (stereo unspecified),21.7% (inactive)
7,Cc1nc([N+](=O)[O-])c(Sc2nc3ccc([N+](=O)[O-])cc3[nH]2)n1Cc1ccccc1,38% (inactive)
8,CCOC(=O)/C=C/S(=O)(=O)c1ccc(NC(C)=O)cc1,64% (active)
9,O=C(C(Cl)Cl)N1c2ccccc2OCC1c1ccccc1 (stereo unspecified),37.8% (inactive)
10,O=c1c2cc([N+](=O)[O-])ccc2nc(CN2CCN(c3ccccn3)CC2)n1-c1ccccc1F,2.4% (inactive)
11,Cc1cccc(-c2nnc(NC(=O)c3ccc(Cl)cc3)o2)c1,102% (active)
12,COc1ccc(/C=C2\SC(=S)N(CCCC(=O)NNC(=O)c3ccccc3O)C2=O)cc1,35.4% (inactive)
13,COc1ccc(C(=O)c2c(C(F)(F)F)oc3c2C(=O)c2ccccc2C3=O)cc1OC,102% (active)
14,O=C(Nc1ccc(Oc2ccccc2)cc1)C1CCN(c2c3c(nc4ncnn24)CCC3)CC1,62% (active)
15,O=C(COc1cccc2ccccc12)Nc1ccc(Cl)cc1C(=O)O,-62.6% (inactive)
16,COc1ccc(-c2cn[nH]c2-c2ccc(OCc3ccccc3)cc2O)cc1,32.2% (inactive)
17,CC1CCc2nc(N)c(C#N)c(-c3cccnc3)c2C1 (stereo unspecified),85.3% (active)
18,CC(C)(C)c1nc(SCC(=O)Nc2nc3c(s2)CCCC3)c2ccccc2n1,-17.1% (inactive)
19,Cc1ccc(C)c(N2CCN(C(=O)CCS(=O)(=O)c3ccc4c(c3)NC(=O)C(C)S4)CC2)c1 (stereo unspecified),74.4% (active)
20,CN(Cc1nccs1)C(=O)c1cc(COc2cccc3cnccc23)on1,66.3% (active)
21,O=C(/C=C/c1ccc(Cl)cc1Cl)N1CCN(c2ccccc2[N+](=O)[O-])CC1,-38.9% (inactive)
22,Cc1c(C(=O)N/N=C/c2ccoc2)cccc1[N+](=O)[O-],-12.6% (inactive)
